Assay outcomes as filed in PubChem BioAssay.
Mito fusion yeast = inhibitors of mitochondrial division or activators of mitochondrial fusion | S. cerevisiae fusion-defective mutant growth rescue, CellTiterGlo 48 h | Potency, µM (top dose mostly 46.1 µM), without a hit: at the highest dose growth rescue (activation), usual class: activators | hit rate 0.23% among 320,000; further: potency means the concentration at half of the fitted maximal effect; % of control where 0% means no effect; nearly all actives have a fitted effect of over 45% in size
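Luminescent cell viability in 1536-well qHTS format served as the measure of rescued growth in ts fusion-mutant S. cerevisiae cultured on non-fermentable YPEG for 48 hours at 37C.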
uPA surface inh = cell surface uPA generation inhibition; cell surface uPA generation assay, qHTS; Potency, µM (titrated, usually from 38.3 µM), for inactives: at the top dose activity change, negative = inhibition, hits mostly inhibitors; hit rate 0.31% among 330,000; active means well fitted inhibition curve with a large enough effect; inconclusive means small, poorly fitted or top-dose-only effect; inactive means no such curve, though single readings can be large or run the other way; tested in mouse RAW 264.7 cells; further: potency means the concentration at half of the fitted maximal effect; on the % scale 0 is the no-effect control and ±100 the full control effect; nearly all actives have a fitted effect of over 55% in size
p53 reactivator = re-activators of mutant p53; H1299 p53-A138V BP100-luciferase reporter, luminescence, 24 h; Potency, µM (highest dose often 92.2 µM), inactives show at the highest dose activity change, positive = activation, hits mostly activators; hit rate 0.063% among 320,000; further: potency means the concentration at half of the fitted maximal effect; % of control where 0% means no effect; nearly all actives have a fitted effect of over 45% in size
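p53-null H1299 cells stably carrying temperature-sensitive p53-A138V and a BP100-luciferase reporter were pinned with compounds (4-point, 1:5 series) and held 24 hrs at 37 deg C. Luminescence was read 10 min after detection reagent.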
Giardia kill = Giardia lamblia killing | hit rate 0.15% among 340,000 | Giardia lamblia trophozoite viability | activity change, % at 7.66 µM, hits read low; in the data active means activity change below about -80%; inconclusive means between about -30% and that limit;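 further: parasites exposed to compound for two days anaerobically before the ATP read; on the % scale 0 is the no-effect control and ±100 the full control effect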
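Luminescence from cellular ATP indicates surviving trophozoites (100 cells/well) following 48 hrs anaerobic compound treatment at 37 deg C; signal develops 15-30 min at room temperature.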
ClpP mod = qHTS Assay for Activators of ClpP; ATP-dependent Clp protease proteolytic subunit (Bacillus subtilis (strain 168)), P80244; purified B. subtilis ClpP, FRET peptide cleavage, 20 min; Potency, µM (doses to about 57.5 µM), inactives show top-dose activity change, negative = active; hit rate 1.9% among 340,000; AID 651965, 2013; active means well fitted falling curve with a large enough effect; inconclusive means small, poorly fitted or top-dose-only effect; inactive means no such curve, though single readings can be large or run the other way; further: potency means the concentration at half of the fitted maximal effect; the source files actives as falling curves though it sought activators and does not explain the sign; nearly all actives have a fitted effect of over 65% in size
Target sequence (P80244 whole entry, looked up): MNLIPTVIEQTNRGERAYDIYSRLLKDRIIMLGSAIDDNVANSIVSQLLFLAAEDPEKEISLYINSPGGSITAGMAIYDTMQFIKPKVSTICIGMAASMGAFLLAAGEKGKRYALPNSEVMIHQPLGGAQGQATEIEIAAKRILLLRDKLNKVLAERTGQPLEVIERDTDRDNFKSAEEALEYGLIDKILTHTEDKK
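Purified B. subtilis ClpP, 10 microg/mL final in Tris/HCl pH8 with KCl, BSA, glycerol and Tween-20, cleaved an Abz/nitrotyrosine-quenched decapeptide. Fluorescence (ex 320, em 430) was read at 0 and 20 min at room temperature. Delta was normalized to 5.8 microM ADEP and DMSO/no-enzyme controls.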
B2AR arrestin = beta2AR (human) beta-arrestin recruitment activity; P07550; beta-arrestin recruitment to beta2AR, cell-based reporter; Potency, µM (series often up to 46.1 µM), inactives show top-dose activation, usual class: activators; hit rate 0.02% among 330,000; AID 492947;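 further: potency means the concentration at half of the fitted maximal effect; 0% = DMSO controls and full agonism = EC100 isoproterenol or metaproterenol; nearly all actives have a fitted effect of over 65% in size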
Target sequence (P07550 whole entry, looked up): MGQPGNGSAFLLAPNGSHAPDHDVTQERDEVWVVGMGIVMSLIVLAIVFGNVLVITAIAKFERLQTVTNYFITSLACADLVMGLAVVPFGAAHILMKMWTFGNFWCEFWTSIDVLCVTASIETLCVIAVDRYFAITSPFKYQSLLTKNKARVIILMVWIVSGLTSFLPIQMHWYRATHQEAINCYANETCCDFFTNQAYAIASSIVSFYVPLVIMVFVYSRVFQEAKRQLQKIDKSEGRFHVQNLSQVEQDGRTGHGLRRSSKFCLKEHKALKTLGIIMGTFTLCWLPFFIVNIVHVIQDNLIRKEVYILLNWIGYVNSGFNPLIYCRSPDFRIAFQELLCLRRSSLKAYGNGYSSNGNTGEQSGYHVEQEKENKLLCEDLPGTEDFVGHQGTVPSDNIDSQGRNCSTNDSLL
Numbers without * were called inactive; ? = inconclusive; / = not tested or not shown. Shown are actives, neighbours in structure and some others; about 2.1% of the full set was active somewhere. Unless noted, the call rests on the fitted dose curve; in most records, active means well fitted curve in the direction sought with a large enough effect; inconclusive means small, poorly fitted or top-dose-only effect, or another doubt; inactive means no such curve, though single readings can be large; an effect the other way counts as inactive or inconclusive.

SMILES	Mito fusion yeast	uPA surface inh	p53 reactivator	Giardia kill	ClpP mod	B2AR arrestin
Cc1ccc(C)c(C(Nc2ccccc2)c2ccc3ccc(C)nc3c2O)c1 (centres undefined)	/	/	/	/	-4.8%	/
COc1ccc(C2c3c(n(C)c4ccccc34)C(=O)N2CC(=O)Nc2ccc(Cl)cc2)cc1 (centres undefined)	/	/	/	/	17.8µM*	/
CCOc1ccc(NC(=O)Nc2cccn(Cc3ccccc3)c2=O)cc1	8.7%	/	11.4%	11.3	28.2µM*	-0.4%
CC(=O)Nc1ccc(S(=O)(=O)N[C@@H](C)C(=O)OCc2cc([N+](=O)[O-])cc3c2OCOC3)cc1	1.3%	-3.0%	0.3%	11.0	-2.4%	-0.2%
Cn1/c(=N\NC(=O)C2CCCCC2)sc2ccccc21	-6.2%	/	0.8%	1.0	14.1µM*	-0.1%
O=c1c2cc(NC(=S)N3CCC(N4CCCCC4)CC3)ccc2nc2n1CCCCC2	-4.6%	-4.9%	6.0%	3.4	0.1%	-0.2%
COc1ccc(C(C)(C)C)cc1NC(=O)CNc1cccc2ccccc12	0.4%	-0.6%	12.7%	3.1	11.2µM*	0.1%
COc1ccc(/C=C/c2ccccc2)cc1C1C2C=CCCC2(C)C(=O)N1Cc1ccccc1 (centres undefined)	/	/	/	-7.9	/	/
O=C1NC[C@H](CCCCN2CCN(CC3CCCCC3)C(=O)C2=O)N(CCc2ccccc2)C1=O	/	/	/	/	1.8%	/
COc1ccc(CC(=O)Nc2ccc(-c3cn4ccccc4n3)cc2)cc1OC	-3.4%	0.0%	-1.7%	12.0	?	0.0%
Cc1nn2c(N3CCN(c4ccccn4)CC3)cc(C(C)C)nc2c1-c1ccccc1	-21.3%	3.8%	4.2%	6.0	28.2µM*	0.0%
CCN1CCN(CCCNC(=O)Cn2c(-c3cccs3)cc3cc(Cl)ccc32)CC1	/	/	/	/	31.6µM*	/
COc1ccc(OC)c(CNC(=O)Cn2ncc3c([nH]c4ccc(C)cc43)c2=O)c1	/	/	/	/	-10.5%	/
Cc1ccc(C)c(NC(=O)c2nnn(Cc3ccc(F)cc3Cl)c2N)c1	/	/	/	/	-4.4%	/
COc1cc(/C=N/Nc2nc3c(c(=O)n(C)c(=O)n3C)n2Cc2ccccc2)ccc1OC(=O)c1ccco1	17.1%	8.1%	24.3%	7.2	31.6µM*	-0.9%
CCOC(=O)c1c(NC(=O)C2C3CCC(O3)C2C(=O)O)sc2c1CCC(CC)C2 (centres undefined)	-1.2%	-4.5%	-1.8%	8.7	/	-0.2%
Cc1cc(=O)oc2cc(OCC(=O)NCc3ccccn3)ccc12	0.6%	12.2%	2.7%	4.3	25.1µM*	0.4%
COc1ccc(Cn2c(CO)cnc2SCc2ccc(C)cc2)cc1	/	/	/	/	0.1%	/
Cc1cc(C)c(C#N)c(SCc2ccccc2F)n1	16.7%	2.3%	-3.2%	-2.4	/	-1.2%
Cc1cc2[nH]c3ccccc3c2c(C)n1	3.3%	-6.0%	?	-3.6	28.2µM*	0.5%
Cn1c([N+](=O)[O-])cnc1N1CCN(c2nncs2)C1=O	3.1%	-1.0%	-0.4%	-92.9*	-0.7%	-0.5%
CCOc1nc(-c2ccccc2)ccc1-c1noc(-c2ccncc2)n1	-0.5%	-1.1%	-3.6%	-0.7	-25.3%	7.1%
COCCNc1nc(Oc2ccc(Cl)c(Cl)c2)c2sccc2n1	/	/	/	/	-27.6%	/
CC(C(=O)N1c2ccccc2CCc2ccccc21)n1nnc(-c2ccc(N(C)C)cc2)n1 (centres undefined)	21.0%	6.0%	-0.7%	-6.6	?	-0.4%
Cc1ccc(CSc2nc3cccnc3n2Cc2nc(-c3ccccc3F)oc2C)cc1	/	/	/	/	4.4%	/
SMILES	Mito fusion yeast	uPA surface inh	p53 reactivator	Giardia kill	ClpP mod	B2AR arrestin
Cc1c(-c2ccc(Br)cc2)nc2ccccn12	21.5%	-4.5%	?	-11.0	25.1µM*	-0.8%
O=C(NCC(c1ccco1)N1CCc2ccccc2C1)c1ccc(Br)cc1 (centres undefined)	14.1%	0.8%	2.5%	1.5	25.1µM*	0.2%
O=C(Nc1cccc(C(=O)OCc2cc(=O)n3c4c(sc3n2)CCCC4)c1)c1cccc(F)c1	/	/	/	/	-20.6%	/
CCOC(=O)c1c(NC(=O)C2C3C=CC(CC3)C2C(=O)O)sc(C)c1C (centres undefined)	13.9%	1.6%	4.1%	-11.2	28.2µM*	5.3%
COc1cc(NC(=O)CCNS(=O)(=O)c2ccc3c(c2)CCN3C(=O)C2CC2)cc(OC)c1	/	/	/	/	0.8%	/
O=C(N/N=C/c1ccc([N+](=O)[O-])o1)c1cc(-c2ccncc2)nc2ccccc12	-9.2%	/	1.6%	-11.0	-3.4%	-0.5%
O=S(=O)(Nc1nc2ccccc2nc1Nc1cccc(S(=O)(=O)N2CCCCC2)c1)c1ccccc1	0.4%	-2.6%	-4.7%	-10.7	25.1µM*	-0.3%
O=C(O)c1ccc(NCc2cccc(Br)c2)cc1	10µM*	0.2%	3.6%	11.5	-3.0%	-0.2%
CCCOc1ccccc1C1C(C(=O)OC)=CN(C(C)C)C=C1C(=O)OC	19.3%	9.8%	-7.3%	-10.8	15.8µM*	0.4%
C/C(=N/Nc1nc(-c2ccccc2)cc(-c2ccccc2)n1)c1ccc(N)cc1	22.7%	/	31.6µM*	/	/	-0.6%
COc1ccc2oc(C(=O)OCC(=O)N(C)c3ccccc3)c(C)c2c1	9.7%	0.0%	16.6%	-4.6	/	0.7%
COc1cc(N)c(NC(=O)/C=C/c2nc3cc(OC)c(OC)cc3[nH]2)cc1OC	/	/	/	/	4.4%	/
Cc1c(O)c(CN2CCCC2)cc2c3c(c(=O)oc12)CCC3	-2.9%	10.0%	3.3%	1.7	?	0.2%
CN(C)c1ccc(/C=C/c2nc3ccccc3c(=O)[nH]2)cc1	-28.9%	-25.0%	38.1%	-91.9*	0.9%	-0.6%
Cc1cccn2c(=O)c(C=Nc3ccccc3)c(NCCO)nc12	0.6%	4.8%	1.8%	5.3	4.3%	-0.3%
COc1ccccc1-c1nnc2sc(-c3ccc(N(C)C)cc3)nn12	?	-5.3%	15.8%	-19.0	25.1µM*	-0.4%
COc1cc(OC)c(NC(=O)Nc2cccc(OCc3cc(=O)n4ccccc4n3)c2)cc1Cl	/	/	/	/	-7.9%	/
CCCOc1cccc(C2c3c(oc4ccc(F)cc4c3=O)C(=O)N2CCc2ccc(OC)cc2)c1 (centres undefined)	/	/	/	/	-0.8%	/
C#CCNC(=O)C[C@@H]1C[C@@]2(C(=O)OCC)CCCC=C2N(CCC2=CCCCC2)C1=O	/	/	/	/	2.4%	/
COc1ccccc1CNC(=O)CSc1nc(C)cs1	0.3%	-6.0%	0.5%	14.1	2.5%	0.0%
O=C(Oc1ccc2c(=O)c(Cl)coc2c1)c1cccnc1	1.5%	-0.8%	10.6%	-22.5	19.0%	0.2%
CC[C@H](C)C(=O)O[C@H]1CCC=C2C=C[C@H](C)[C@H](CC[C@@H]3C[C@@H](O)CC(=O)O3)[C@H]21	-45.3%	1.26µM*	-0.3%	7.7	0.7%	-0.3%
COc1ccc(N2CCN(CCCNC(=O)Cn3c(-c4cccs4)cc4ccccc43)CC2)cc1	/	/	/	/	4.2%	/
COc1cc2ccccc2cc1C(=O)Nc1ccc2oc(-c3ccc(Cl)cc3)nc2c1	/	/	/	/	4.3%	/
NS(=O)(=O)c1ccc(CCNC(=O)C2CCN(S(=O)(=O)c3ccccc3)CC2)cc1	3.8%	3.1%	-0.6%	-3.6	28.2µM*	0.1%
